{"source": "PubChem BioAssay (NCI)", "note": "Compounds without any hit were thinned out: in the full panel of roughly 83,000, 20% have a hit.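 Step 1: grow cells in 96-well plates. Step 2: add test compound at a single concentration. Step 3: incubate 48 h. Step 4: record percent growth.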 A number with no mark means an inactive call. Active and inactive are the calls of the source.", "data": [{"system": "U251 CNS", "assay": "NCI-60 one-dose screen, 48 h (100 = growth as untreated, 0 = no growth, -100 = all killed)", "conditions": "10 µM unless noted", "procedure": "Growth inhibition of the U251 human tumor cell line is measured as a screen for anti-cancer activity. Cells are grown in 96 well plates and exposed to the test compound for 48 hours. Compounds are tested at a single concentration, which is 10^-5 M for most compounds. The reported endpoint is percent growth (GI% or GIPRCNT), where numbers from 0 - 100% represent growth inhibition, and numbers from -100% - 0 represent cell death. For example, a value of 40 represents 60% growth inhibition. A value of 0 means no net growth occurred over the course of the experiment. A value of -40 indicates 40% of cells at the beginning of the experiment died by the end of the experiment. A value of -100 means all cells are dead at the end of the experiment.\nNCI-60 Human Tumor Cell Lines Screen was performed using the standard one-dose NCI protocol, which is described in more detail at https://dtp.cancer.gov/discovery_development/nci-60/default.htm.\nCompounds with GIPRCNT values below 10 were considered active. Activity score was based on GIPRCNT using the following formula: […]\nScore is 0 for GIPRCNT values of 100 or above, 50 for GIPRCNT values of 0, and 100 for GIPRCNT values of -100.", "values": [{"smiles": "Oc1ccccc1/C=N\\NC(=S)Nc1ccc(F)cc1", "growth": "27.7%"}, {"smiles": "C=C(C)[C@@H]1CC[C@]2(C(=O)O)CC[C@]3(C)[C@H](CC[C@@H]4[C@@]5(C)C/C(=C/c6cccc(I)c6)C(=O)C(C)(C)[C@@H]5CC[C@]43C)[C@@H]12", "growth": "18.4%"}, {"smiles": "C=COCCCCCCCCCCCCCCCCCC", "growth": "106%"}, {"smiles": "CCCCn1c(-c2ccc(O)cc2)cn2c3c(=O)[nH]c(=O)n(C)c3nc12", "growth": "66.7%"}, {"smiles": "COc1ccc2c(c1)c(-c1nc(-c3cn(C)c4ncccc34)cs1)cn2CCN", "growth": "84.8%"}, {"smiles": "CCC1C(=O)COC1=O", "note": "(stereo not given)", "growth": "85%"}, {"smiles": "C=C(C)[C@@H]1CC[C@]2(C)[C@H](CC[C@@H]3[C@H]4[C@H]5OC[C@@]4(CCC5(C)C)CC[C@]32C)[C@@]1(C)CCCN", "growth": "-19.2% (active)"}, {"smiles": "COc1ccc(OC)c(-c2c(C#N)c(-c3ccco3)nc3c2c(-c2ccccc2)nn3-c2ccccc2)c1", "growth": "103%"}, {"smiles": "C[N+](C)(CCCCCC[N+](C)(C)C1c2ccccc2-c2ccccc21)C1c2ccccc2-c2ccccc21", "growth": "96.4%"}, {"smiles": "O=C(N/N=C\\c1ccccc1O)C1CC1", "growth": "103%"}, {"smiles": "Cn1cc(-c2csc(-c3c[nH]c4ccccc34)n2)c2cccnc21", "growth": "27.2%"}, {"smiles": "CCCCCCCN(CCCCCCC)C(=N)c1ccnc2ccccc12", "growth": "-87.5% (active)"}, {"smiles": "COc1ccc(/C=C/C(=O)NCC(C)O)cc1", "note": "(stereo not given)", "growth": "95.8%"}, {"smiles": "CCCCC(=O)OC1CCCCC1C", "note": "(stereo not given)", "growth": "85.6%"}, {"smiles": "O=C1NC(c2ccc(Cl)c(Cl)c2)=C/C1=C\\c1ccccc1", "growth": "46.1%"}, {"smiles": "OCC12CCCC(CO)(COC1)C2O", "note": "(stereo not given)", "growth": "99.2%"}, {"smiles": "COc1cc(/C=N/NC(=S)NNC(=S)NC2CCCCC2)cc(OC)c1OC", "growth": "100%"}, {"smiles": "Cc1[c-]onc1C.Cc1[c-]onc1C.[Ag].[Ag].[NH-]S(=O)(=O)c1ccc(N=Nc2cc(N=Nc3ccc(S([NH-])(=O)=O)cc3)c3c(NC(=O)C(Cl)Cl)cccc3c2OC(=O)C(Cl)Cl)cc1", "growth": "82.7%"}, {"smiles": "N#Cc1c(-c2ccc(O)cc2)c2c(N)nn(-c3ccccc3)c2[nH]c1=O", "growth": "103%"}, {"smiles": "COc1ccc2[nH]c(-c3ccc(Cl)cc3)cc(=O)c2c1", "growth": "96.7%"}, {"smiles": "CC(C)(C)c1nc(-c2ccc(O)c(O)c2)cs1", "growth": "46.9%"}, {"smiles": "CC(=O)N1N=C(c2ccc(C)cc2)CC1c1ccc(Oc2ccc(Br)cc2)cc1", "note": "(stereo not given)", "growth": "75.3%"}, {"smiles": "N#CC1=C(N)Oc2c(sc3c(F)cccc23)C1c1ccc(Cl)cc1", "note": "(stereo not given)", "growth": "25.7%"}, {"smiles": "COCCNC1=C(Cl)C(=O)c2ccccc2C1=O", "growth": "91.3%"}, {"smiles": "COC(=O)[C@]12CC[C@@H](C)[C@H](C)[C@@H]1C1=CC[C@@H]3[C@@]4(C)C=C(O)C(=O)C(C)=C4CC[C@@]3(C)[C@]1(C)CC2", "growth": "43.4%"}, {"smiles": "NNC(=O)c1nc2ccccc2[nH]1", "growth": "86.2%"}, {"smiles": "Nc1c(C(=O)Nc2c(Cl)cccc2Cl)sc2nc3c(cc12)CCCC3", "growth": "74.1%"}, {"smiles": "CCOC(=O)C1OC1(c1ccccc1)c1ccccc1", "note": "(stereo not given)", "growth": "100%"}, {"smiles": "O=S(=O)(NCCNc1cc(-c2cn(-c3ccccc3)nc2-c2cccc(O)c2)ccn1)c1ccccc1", "growth": "43.3%"}, {"smiles": "CC(C)(C)c1[nH]nc2c1C(c1cc3ccccc3[nH]c1=O)Nc1cc(C(=O)OCc3ccccc3)ccc1N2", "note": "(stereo not given)", "growth": "51.6%"}, {"smiles": "COc1ccc(/C=C/C(=O)NCCO)cc1", "growth": "94.8%"}, {"smiles": "Cn1cccc1/C=C1/SC(=S)N(CCc2ccc(O)cc2)C1=O", "growth": "41.8%"}, {"smiles": "c1ccc2[nH]c(-c3ccc(Nc4nc(N5CCCCC5)nc(N5CCOCC5)n4)cc3)nc2c1", "growth": "8.02% (active)"}, {"smiles": "CCc1nnc(NC(=O)c2ccoc2COc2ccccc2)s1", "growth": "49.7%"}, {"smiles": "Cc1ccncc1C(=O)O", "growth": "97.2%"}, {"smiles": "CC1(n2nnnc2N2CCCN(c3ncccc3N)CC2)CCC1", "growth": "101%"}, {"smiles": "COc1cc(-c2nc(-c3ccccc3)c(-c3ccccc3)[nH]2)cc(OC)c1O", "growth": "5.45% (active)"}, {"smiles": "Cc1nn2c(-c3nc4cc(Cl)c(Cl)cc4[nH]3)c(-c3ccc(F)cc3)nc2s1", "growth": "10.6%"}, {"smiles": "C=C1C(=O)O[C@H]2[C@H]1CC/C(Cn1cc(-c3ccc(F)cc3)nn1)=C\\CC[C@@]1(C)O[C@@H]21", "growth": "20.7%"}, {"smiles": "C#CCn1c(C)cc(C)c(C#N)c1=O", "growth": "100%"}]}]}
